# In the supplement of paper PMC10498489:
# The whole screen tested about 2,300 compounds, of which about 330 (14%) showed activity.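 The calls were made as follows: active = median modified Z-score above 1.96; inactive = 1.96 or below.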 Only a sample is shown.
# System: HepG2 Srxn1-GFP reporter cells (+30 nM CDDO-Me)
# Assay: Srxn1-GFP intensity median modified Z-score relative to plate median; higher = stronger NRF2 / oxidative stress reporter activation, active = hit call of the paper
# Details: 10 µM; exposure time: 24h
# Outline: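 In 96-well plates holding 20,000 HepG2 Srxn1-GFP BAC reporter cells per well, compound at 10 μM and an NRF2 activator at 30 nM were added together for 24 h, with DMSO at ≤0.1%, across three replicate plates. After fixation in formaldehyde and Hoechst staining, confocal images were analysed cell by cell for cytoplasmic GFP, and images containing under 100 cells were excluded. Values are replicate medians of the per-plate modified Z-score of GFP intensity, scaled by 1.4826 × median absolute deviation.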
row,SMILES,Srxn1-GFP intensity median modified Z-score
1,C[C@H](CCC(=O)NCC(=O)O)[C@H]1CCC2C3C(C[C@H](O)[C@@]21C)[C@@]1(C)CC[C@@H](O)CC1C[C@H]3O (stereo partly drawn) [euspeclibcmpd1671],-0.257 (inactive)
2,CSC1(CNC(=O)Nc2cnn(C)c2Cl)CC1,1.35 (inactive)
3,COC(=O)C[C@H]1C(C)(C)[C@@H](OC(C)=O)C2CC3=C4CC(=O)O[C@@H](c5ccoc5)[C@]4(C)CCC3[C@@]1(C)C2=O (stereo partly drawn) [euspeclibcmpd1559],0.833 (inactive)
4,COc1ccc2cc1Oc1ccc(cc1)C[C@H]1c3cc(c(OC)cc3CCN1C)Oc1c(OC)c(OC)cc3c1[C@H](C2)N(C)CC3 [euspeclibcmpd1476],21.7 (active)
5,CN(C)c1ccc2nc3ccc(N(C)C)cc3[s+]c2c1 [euspeclibcmpd789],9.06 (active)
6,CC1C(=NC(=O)C(NOC(C)(C)C(=O)O)c2csc(=N)[nH]2)C(=O)N1S(=O)(=O)O (stereo not drawn) [euspeclibcmpd708],-0.0945 (inactive)
7,CS(=O)(=O)c1ccc(N)cc1,0.342 (inactive)
8,N=c1[nH]c(=S)c2nc[nH]c2[nH]1 [euspeclibcmpd292],28.2 (active)
9,COc1ccc2c(=O)cc(-c3ccccc3OC)oc2c1 [euspeclibcmpd2182],0.253 (inactive)
10,COc1ccccc1-c1cc(=O)c2c(OC)cccc2o1 [euspeclibcmpd2107],2.2 (active)
11,CC=C(C1=CC(=O)C(OC)=C(OC)C1=O)c1ccccc1 [euspeclibcmpd1978],-0.444 (inactive)
12,CCC(C)n1nccc1NC(=O)C(C)N1CCSCC1 (centres undefined),0.365 (inactive)
13,O[C@@H]1[C@@H](O)[C@@H](O)OC[C@H]1O,0.871 (inactive)
14,CC(C)CCOc1ccc2[nH]c(-c3cc(NCCc4cn5c(n4)SCC5)ccn3)cc2c1,0.892 (inactive)
15,CN1N=C(C(=O)NC2(C)CCS(=O)(=O)C2)CCC1=O (centres undefined),1.37 (inactive)
16,CC(C)=CCCC(C)C1CC[C@@]2(C)C3=C(CC[C@]12C)C1(C)CC[C@H](O)C(C)(C)C1CC3 (some centres undefined) [euspeclibcmpd2336],0.013 (inactive)
17,CC(C)C(NC(=O)[C@H](CC(=O)O)NC(=O)[C@H](CCCCN)NC(=O)[C@@H](N)CCCN=C(N)N)C(=O)N[C@@H](Cc1ccc(O)cc1)C(=O)O (stereo partly drawn) [euspeclibcmpd1282],-0.1 (inactive)
18,C=CCn1c(C(C)Oc2ccc(OCC)cc2)nnc1N1CCC(C(=O)OC)CC1 (centres undefined),1.58 (inactive)
19,CC1=C(C(=O)O)N2C(=O)[C@@H](NC(=O)C(N)c3ccc(O)cc3)[C@H]2SC1 (some centres undefined) [euspeclibcmpd47],0.774 (inactive)
20,CC[C@@H](CO)NCCN[C@@H](CC)CO [euspeclibcmpd120],-0.816 (inactive)
21,CC(=O)C(N)C(O)O (centres undefined) [euspeclibcmpd1109],-0.112 (inactive)
22,CC(=O)Nc1c(I)c(NC(C)=O)c(I)c(C(=O)O)c1I [euspeclibcmpd867],-0.167 (inactive)
23,C1N2CN3CN1CN(C2)C3 [euspeclibcmpd187],9.99 (active)

row,SMILES,Srxn1-GFP intensity median modified Z-score
1,COc1ccc2c(c1)OCc1c-2oc2cc(OC)ccc12 [euspeclibcmpd1708],13.6 (active)
2,COc1cc(O)c2c(=O)c(OC)c(-c3ccc(OC)c(OC)c3)oc2c1 [euspeclibcmpd1656],-0.275 (inactive)
3,O=C(Nc1ccc(Br)cc1Cl)c1cc(Cl)ccc1O,0.489 (inactive)
4,Cc1cccc(C(=O)O)c1O [euspeclibcmpd1013],-0.315 (inactive)
5,O=C(NCCCCN1CCOCC1)c1ccc(F)cc1,0.352 (inactive)
6,Cc1c[nH]c(=NC(=O)C2C(=O)c3ccccc3S(=O)(=O)N2C)s1 (centres undefined) [euspeclibcmpd2190],-0.367 (inactive)
7,CCC(=O)O[C@H]1[C@H](O[C@@H]2[C@@H](C)[C@H](O[C@H]3C[C@@](C)(OC)[C@@H](O)[C@H](C)O3)C(C)C(=O)O[C@H](CC)[C@@](C)(O)[C@H](O)C(C)C(=O)C(C)C[C@@]2(C)O)O[C@H](C)C[C@@H]1N(C)C (some centres undefined) [euspeclibcmpd411],0.128 (inactive)
8,CCO[C@@]1(C)C[C@H]1NC(=O)N[C@@H]1C[C@@H]1C(F)F,0.985 (inactive)
9,COC1(C)CCC2OC2(C)CCC2C1CC2(C)C (centres undefined) [euspeclibcmpd2008],-0.165 (inactive)
10,Nc1ccc(S(=O)(=O)O)cc1 [euspeclibcmpd2086],2.19 (active)
11,CC(=O)C(N)C(O)O (centres undefined) [euspeclibcmpd2348],-0.525 (inactive)
12,CC(=O)N[C@@H]1[C@@H](OC(C)C(=O)O)[C@H](O)[C@@H](CO)O[C@H]1O (stereo partly drawn) [euspeclibcmpd2433],-0.153 (inactive)
13,Nc1ccc(S(=O)(=O)N=c2[nH]ccs2)cc1 [euspeclibcmpd281],-0.259 (inactive)
14,C=Cc1c(C=c2[nH]c(=Cc3[nH]c(C=c4[nH]c(O)c(C=C)c4=C)c(C)c3CCC(=O)O)c(CCC(=O)O)c2C)[nH]c(O)c1C [euspeclibcmpd1536],0.744 (inactive)
15,CON=C(C(=O)NC1C(=O)N2C(C(=O)O)=C(CSC(=O)c3ccco3)CSC12)c1csc(=N)[nH]1 (centres undefined) [euspeclibcmpd692],-0.296 (inactive)
16,O=S(=O)(O)c1cc(I)c(O)c2ncccc12 [euspeclibcmpd2311],-0.435 (inactive)
17,CCCCOc1cc(C(=O)NCCN(CC)CC)c2ccccc2n1 [euspeclibcmpd89],0.582 (inactive)
18,OC[C@@H](O)[C@@H](O[C@@H]1O[C@H](CO)[C@@H](O)[C@H](O)[C@H]1O)[C@H](O)[C@@H](O)CO [euspeclibcmpd2177],-0.452 (inactive)
19,Cc1ccc(C(=O)Oc2cccc3cccnc23)cc1,0.989 (inactive)
20,N#CCOC(=O)c1cc(-c2ccccc2)nc2ccccc12,1.25 (inactive)
21,NCCc1ccc(O)c(O)c1 [euspeclibcmpd2150],-1.01 (inactive)
22,CC1(OC(=O)C=Cc2ccccc2)CC(O)C2(O)C=COC(OC3OC(CO)C(O)C(O)C3O)C12 (centres undefined) [euspeclibcmpd1930],0.27 (inactive)
23,OCCN1C[C@@H](O)[C@@H](O)C(O)C1CO (stereo partly drawn) [euspeclibcmpd679],0.73 (inactive)

row,SMILES,Srxn1-GFP intensity median modified Z-score
1,CCOC(=O)O[C@]1(C(=O)COC(=O)CC)CCC2C3CC=C4CC(=O)C=C[C@]4(C)C3[C@@H](O)C[C@@]21C (some centres undefined) [euspeclibcmpd1145],-0.25 (inactive)
2,Cc1cccc(Nc2ccccc2C(=O)O)c1C,0.337 (inactive)
3,COc1ccc(C)cc1CN1CCN(C(c2ccc(F)cc2)c2ccc(F)cc2)CC1,1.38 (inactive)
4,COc1ccc([C@@H]2CC(=O)c3c(O)cc(O[C@@H]4O[C@H](CO[C@H]5O[C@@H](C)[C@H](O)[C@@H](O)[C@H]5O)[C@@H](O)[C@H](O)[C@H]4O)cc3O2)cc1O [euspeclibcmpd1499],-0.332 (inactive)
5,C/C1=C/CC(C)(C)/C=C/C/C(C)=C/CC1 [euspeclibcmpd1338],0.112 (inactive)
6,CCN(CC)CCOC(=O)c1ccc(N)cc1 [euspeclibcmpd248],-0.882 (inactive)
7,O=C(O)CCC(=O)OC[C@@H](NC(=O)C(Cl)Cl)[C@H](O)c1ccc([N+](=O)[O-])cc1 [euspeclibcmpd2230],-0.0902 (inactive)
8,COc1ccc(CC(=O)c2ccc(O)cc2O)cc1 [euspeclibcmpd1699],1.77 (inactive)
9,CC(C)(C)CC(C)(C)c1ccc(OCCOCC[N+](C)(C)Cc2ccccc2)cc1 [euspeclibcmpd33],9.81 (active)
10,[Cl][Ca][Cl] [euspeclibcmpd2470],1.27 (inactive)
11,O=c1c(O)cc(C2Oc3cc(O)cc(O)c3C[C@H]2O)cc2c(C3Oc4cc(O)cc(O)c4C[C@@H]3O)cc(O)c(O)c12 (some centres undefined) [euspeclibcmpd1420],-0.548 (inactive)
12,Oc1cccc2cc3cccc(O)c3c(O)c12 [euspeclibcmpd25],-0.419 (inactive)
13,NCCc1ccc(O)c(O)c1 [euspeclibcmpd2286],9.36 (active)
14,Cc1cccc(Nc2ccccc2C(=O)O)c1C [euspeclibcmpd373],2.69 (active)
15,CC(C)(O)c1ccccc1CC[C@@H](SCC1(CC(=O)O)CC1)c1cccc(/C=C/c2ccc3ccc(Cl)cc3n2)c1 [euspeclibcmpd2362],8.32 (active)
16,CC(C)CCCC(C)C1CCC2C3=CCC4CC(O)CCC4(C)C3CCC21C (centres undefined) [euspeclibcmpd1991],-0.131 (inactive)
17,CCCC[C@@H](CC)COC(=O)c1ccccc1O [euspeclibcmpd865],-0.26 (inactive)
18,COc1cc2c(cc1OC)-c1cc3ccc(OC)c(OC)c3c[n+]1CC2 [euspeclibcmpd2350],0.574 (inactive)
19,C=CC(C)(O)CCC=C(C)CCC=C(C)C (centres undefined) [euspeclibcmpd2017],-0.108 (inactive)
20,COC(=O)[C@H]1[C@H]2C[C@@H]3c4[nH]c5cc(OC)ccc5c4CCN3C[C@H]2C[C@@H](OC(=O)c2cc(OC)c(OC)c(OC)c2)[C@@H]1OC [euspeclibcmpd2385],6.53 (active)
21,Cc1c(C)c2c(c(C)c1O)CCC(C)(C(=O)O)O2 (stereo not drawn) [euspeclibcmpd1989],-0.727 (inactive)
22,CC(C)(C)NCC(O)COc1cccc2c1CCCC2=O (centres undefined) [euspeclibcmpd764],-0.976 (inactive)
23,CNCc1ccccc1 [euspeclibcmpd1631],-0.463 (inactive)
